A selection: hits, their analogues and other compounds. The true share with any hit is near 0.84%.
NR5A2 inv ag = NR5A2 inverse agonism in reporter assay; O00482; HEK293T StAR-luciferase reporter, LRH-1 transfected, 24 h; inhibition, % at 3.6 µM; 360,000 compounds, 0.13% hits;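 active = inhibition above the mean inhibition of all tested compounds plus 3 SD, cut at about 73% in these data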;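 note: 0% = DMSO wells and 100% = reporter-only cells lacking LRH-1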
COUP-TFII inh = blocks human COUP-TFII nuclear receptor; inhibition, % at 8.6 µM; AID 686940; HEK293T NGFI-A luciferase reporter, luminescence; P24468; 370,000 compounds, 0.7% hits;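 active = inhibition above a per-plate cutoff, mean inhibition of test wells between control levels plus 3 SD, cut at about 38% in these data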;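 note: cells cotransfected with COUP-TFII expression vector driving the NGFI-A reporter; 0% = median of COUP-TF2 test wells and 100% = reporter-only cells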
NCOA1 inh = inhibits human SRC1 coactivator; HEK293 GAL4-SRC1 luciferase reporter, luminescence; inhibition, % at 3.6 µM; 360,000 compounds, 0.12% hits; AID 588354;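 active = inhibition above the campaign mean plus 3 SD, with each screening campaign given its own cutoff, cut at about 60% in these data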;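 note: 0% = DMSO treated cells and 100% = gossypol at 36 µM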
SRC2 inh = human SRC2 (NCOA2) inhibition | HEK293 GAL4-SRC2 luciferase reporter, luminescence | 370,000 compounds, 0.17% hits | inhibition, % at 9 µM | Q15596;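 active = inhibition above the mean inhibition of all tested compounds plus 3 SD, set per campaign, cut at about 52% in these data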;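 note: 0% = DMSO treated cells and 100% = cells given Gossypol at 36 µM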
SRC3 inh = inhibits human SRC3 coactivator; HEK293 GAL4-SRC3 luciferase reporter, luminescence; 360,000 compounds, 0.17% hits; inhibition, % at 3.6 µM; AID 588352; Q9Y6Q9;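 active = inhibition above a per-campaign cutoff, the mean of all compounds plus 3 SD, cut at about 60% in these data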;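 note: 0% = DMSO-treated cells and 100% = gossypol-treated cells at 36 µM; higher means less SRC3-driven luciferase light from the GAL4 reporter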
VP16 Luc counter = VP16 inhibition counter-screen for COUP-TFII; AID 687007; inhibition, % at 8.5 µM; HEK293 Gal4-VP16 luciferase reporter, luminescence; 2,500 compounds, 25% hits; shares compounds with COUP-TFII inh; in the data active = inhibition above about 13%
NR2F2 inh conf = confirmation of human COUP-TFII (NR2F2) inhibitors | HEK293 NGFI-A luciferase reporter, luminescence | inhibition, % at 8.5 µM | AID 687008 | shares compounds with COUP-TFII inh | 2,500 compounds, 45% hits;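 active = mean inhibition over three repeats above a set limit taken from the earlier primary screen, cut at about 38% in these data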;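 note: 100% = cells given the luciferase reporter alone without the COUP-TF2 vector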
Numbers without * were called inactive; / = no result shown.

SMILES	NR5A2 inv ag	COUP-TFII inh	NCOA1 inh	SRC2 inh	SRC3 inh	VP16 Luc counter	NR2F2 inh conf
CC(=O)Nc1nc(-c2ccc3c(c2)CCN3S(C)(=O)=O)cs1	-49	-28	-32	-42	-61	/	/
Cc1ccc(NC(=O)c2ccc(S(=O)(=O)NCc3cccnc3)cc2)cc1C	-4	-6	-13	-5	-13	/	/
CC(C)COc1ccc(C/C(N)=N/n2cnnc2)cc1	8	39*	-41	35	22	3	18
Cc1c(CCC(=O)N[C@@H](CCCNC(N)=O)C(=O)O)c(=O)oc2cc3oc4c(c3cc12)CCCC4	-1	53*	11	68*	-1	29*	29
C#Cc1ccc(CN2CCC(C(=O)Nc3ccc(Oc4ccccc4)nc3)CC2)cc1	13	49*	7	17	23	4	28
CN(C)S(=O)(=O)N1CCc2ccc(NC(=O)c3ccc(C(F)(F)F)cc3)cc2C1	14	56*	7	-25	-17	-47	29
C[C@H]1CCC[C@H](O)CC(=O)c2c(O)cc(O)cc2CC(=O)O1	/	-32	/	20	/	/	/
CCCCN(C(C)=O)c1ccc2c(c1)C1CC2CCN1C(=O)OCc1ccccc1 (centres undefined)	14	55*	16	17	23	1	39*
CN(Cc1ccc(Cl)cc1Cl)C(=O)c1cccc(S(=O)(=O)N2CCN(c3ccccc3)CC2)c1	4	17	4	28	-7	/	/
Oc1cccc2cc(Nc3ccccc3)cnc12	90*	55*	57	14	69*	-9	46*
CCCCc1ccc(N/C(N)=N/c2nc(C)cc(C)n2)cc1	16	49*	10	37	32	29*	56*
COC(=O)[C@]12C[C@H](CC(=O)N3CCSCC3)C(=O)N(CCc3ccc(OC)c(OC)c3)C1=C[C@H](C1CCCC1)O[C@@H]2C	/	12	/	4	/	/	/
C=CCOc1ccc(CN(C)C(=O)c2ccc(CNS(=O)(=O)c3ccc(C)c(C)c3)cc2)cc1	11	41*	-10	30	14	0	29
COc1ccc(C2NN=C(c3c[nH]c4ccccc34)C2O)cc1 (centres undefined)	-78	-6	-15	-22	-33	/	/
COc1cccc(CNc2nc(NCc3ccccc3)nc3ccsc23)c1	15	10	15	22	-1	/	/
CCOC(=O)[C@]12CCCC=C1N(CCCOC)C(=O)[C@@H]2CC(=O)N1CCC(c2ccccc2)CC1	/	-4	/	3	/	/	/
O=C(C1CCN(c2ncnc3c2sc2cccc(F)c23)CC1)N1CCCCC1	/	15	/	13	/	/	/
CC1CCc2nc(N)c(C#N)c(-c3cccnc3)c2C1 (centres undefined)	41	52*	72*	39	63*	14*	24
CCCC1CCC2(CCCN2CCOC(=S)Nc2ccccc2OC)CC1 (centres undefined)	/	51*	/	/	/	2	8
CN(CCO)c1cccc2c1S(=O)(=O)N(Cc1cn(Cc3cccc(C(F)(F)F)c3)nn1)Cc1ccccc1O2	/	-5	/	-43	/	/	/
O=C(Nc1nc2cc3c(cc2s1)OCCO3)c1cccc(N2C(=O)CCC2=O)c1	-8	-24	-57	-25	-57	/	/
Cc1noc(C)c1COc1ccccc1C(=O)N(C)Cc1ccc(C(C)(C)C)cc1	13	41*	-8	-1	25	-5	15
COc1cc(C=NNC(=O)CN2CCN(Cc3ccc(C)cc3)CC2)cc(OC)c1O	/	12	/	1	/	/	/
N#Cc1c(NC(=O)CSc2ncn[nH]2)sc2c1CCCCC2	53	88*	36	84*	49	81*	79*
COc1ccc(CNC(=O)c2cc(-c3ccccc3)c(N3CCOCC3)s2)cc1OC	/	11	/	15	/	/	/
SMILES	NR5A2 inv ag	COUP-TFII inh	NCOA1 inh	SRC2 inh	SRC3 inh	VP16 Luc counter	NR2F2 inh conf
COc1ccc(Nc2ccnc3ccccc23)cc1	0	40*	37	41	37	-10	13
O=C(Nc1ccc(Br)cc1)c1ccc(F)c(S(=O)(=O)NCc2cccs2)c1	35	72*	11	14	20	-2	56*
COc1ccc(CSc2nnc(SCC(=O)Nc3ccc4c(c3)OCO4)s2)cc1	/	14	/	17	/	/	/
COC(=O)c1cccc(N2C(=O)C[C@](Sc3ccc(OC)cc3)(C(=O)N3CCOCC3)[C@H]2c2ccc(OC)cc2)c1	/	9	/	-9	/	/	/
O=C(NC1CCN(Cc2ccccc2)CC1)c1ccc2c(c1)[nH]c(=O)n2Cc1ccc(F)cc1	19	64*	-8	-1	20	3	34
Cc1noc(C)c1CSc1nc2ccccc2[nH]1	19	-13	2	-19	-7	/	/
CS(=O)(=O)c1ccc(NC(=O)c2cccc(S(=O)(=O)N3CCN(Cc4ccccc4)CC3)c2)cc1	8	41*	-22	-2	19	-6	16
Cc1ccccc1CCNC(=O)c1ccc(Cl)c(S(=O)(=O)N2CC(C)OC(C)C2)c1 (centres undefined)	10	67*	18	29	24	1	34
C/C(=N\Nc1ccc2nncn2n1)c1ccco1	-24	-4	-12	12	13	/	/
C=CCN(C)CC#Cc1ccc(F)cc1	/	1	/	11	/	/	/
O=C1NC(=O)C2(CCc3ccccc32)N1 (centres undefined)	2	2	-3	15	14	/	/
C[C@H]1/C=C/CC(=O)N[C@@H](c2ccccc2)[C@@H](C)/C=C/CC(=O)N[C@H]1c1ccccc1	/	-6	/	-5	/	/	/
O=C(NCCN1CCC(n2c(=O)[nH]c3ccccc32)CC1)c1ccc(C(F)(F)F)cc1C(F)(F)F	35	44*	/	11	/	4	19
COc1ccc2c(c1)C(CC(C)=O)N(c1ccc(-c3cccs3)cc1)C(c1ccsc1)=C2 (centres undefined)	38	47*	/	1	/	-14	-2
COc1ccc(CNC(=O)c2cc3c(C)nc4ccccc4c3o2)c(OC)c1	43	/	36	/	-10	/	/
CC(=O)Nc1cccc(-c2ccnc3c2CC(C(=O)Nc2ccc(F)c(Cl)c2)O3)c1 (centres undefined)	1	5	5	-10	-12	/	/
COc1ccc(NC(=O)c2cccc([N+](=O)[O-])c2)cc1	2	-15	-31	-35	-36	/	/
COc1cc(C(=O)NC2CCCc3c2cnn3-c2ccccc2F)cc(OC)c1OC (centres undefined)	33	46*	16	10	37	-9	19
O=C(/C(=C\c1ccccc1)c1nc2ccccc2[nH]1)c1ccc(Cl)cc1	-71	-29	-41	-6	26	/	/
c1cc(-c2cnc3cccnn23)c2cccnc2c1	25	46*	63*	66*	58	4	26

Screens: PubChem BioAssay, The Scripps Research Institute Molecular Screening Center
